Mtb FBA inh: inhibits M. tuberculosis FBA enzyme; purified M. tuberculosis FBA, fluorescence read-out; inhibition, % at 1 µM; P9WQA3; AID 588726; hit rate 2.3% among 360,000; in the data active means inhibition above about 27%;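 further: 0% = vehicle and 100% = reference inhibitor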
Target sequence (P9WQA3 whole entry, looked up): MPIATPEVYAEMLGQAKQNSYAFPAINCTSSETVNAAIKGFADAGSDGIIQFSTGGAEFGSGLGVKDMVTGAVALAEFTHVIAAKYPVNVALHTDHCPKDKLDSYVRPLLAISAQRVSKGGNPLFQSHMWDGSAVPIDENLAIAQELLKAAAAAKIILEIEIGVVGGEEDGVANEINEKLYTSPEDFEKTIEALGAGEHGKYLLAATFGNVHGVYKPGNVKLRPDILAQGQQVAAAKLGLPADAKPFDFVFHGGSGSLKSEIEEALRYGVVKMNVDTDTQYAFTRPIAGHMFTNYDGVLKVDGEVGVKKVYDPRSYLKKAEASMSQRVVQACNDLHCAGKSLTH
Rv3671c inh: inhibitors of M. tuberculosis serine protease Rv3671c. hit rate 0.048% among 320,000. P9WHR9. inhibition, % at 5.96 µM. AID 2606; in the data active means inhibition above about 38%;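 further: extracellular domain of Rv3671c used as enzyme; 0% = enzyme with DMSO and 100% = no enzyme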
FadD28 FP inh: inhibitors of Mycobacterium tuberculosis FadD28 bisubstrate binding. FadD28 bisubstrate probe binding, fluorescence polarization. inhibition, % at 12.5 µM. hit rate 0.22% among 360,000; in the data active means inhibition above about 8.5%, passing the limit was not always enough
GDH-TPI counter: counter-screen for M. tuberculosis FBA inhibitors: GDH-TPI coupled enzymes. GDH-TPI coupled enzyme counterscreen, NADH absorbance. hit rate 1.2% among 360,000. inhibition, % at 4.8 µM; in the data active means inhibition above about 30%;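 further: 0% = DMSO wells and 100% = wells lacking the enzyme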
UGM FP inh: inhibitors of M. tuberculosis UDP-galactopyranose mutase. P9WIQ1. purified UGM, fluorescence polarization probe displacement. inhibition, % at 10 µM. hit rate 0.06% among 320,000; in the data active means inhibition above about 10%, passing the limit was not always enough
Mtb betalactam: beta-lactam sensitization of Mtb H37Rv; hit rate 0.27% among 330,000; inhibition, % at 25 µM; M. tuberculosis H37Rv growth with meropenem, percent inhibition; call rule not given here;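 further: growth measured after seven days incubation then overnight dye step; 0% = bacteria only wells and 100% = bacteria with antibiotic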
An asterisk follows results filed as active. The list is not random: actives were taken first. Their share in the collection is about 3.7%.

COc1cccc2c1cc1c(=O)n(CC(=O)NC3CCCCC3)nc(C)n12 was read as Mtb FBA inh 3, Rv3671c inh 5, FadD28 FP inh -4, GDH-TPI counter 9, UGM FP inh -2 and Mtb betalactam 4.
For CCC(C)Sc1cccc(-c2nc3ccc(Cl)cn3c2NCc2ccccc2)c1 (stereo not drawn) the results were Mtb FBA inh 23, Rv3671c inh -3, FadD28 FP inh -3, GDH-TPI counter 18, UGM FP inh 1 and Mtb betalactam 5.
Screening Nc1nc2sc3c(c2cc1C(=O)NCC(=O)O)CCCC3 returned Mtb FBA inh -3, Rv3671c inh 8, FadD28 FP inh 1, GDH-TPI counter 4, UGM FP inh 1 and Mtb betalactam 5.
For CCOc1ccc(/C=C/C(=O)N(CC)CC(=O)Nc2c(F)cccc2F)cc1OC the results were Mtb FBA inh 10, FadD28 FP inh -3 and GDH-TPI counter 32*.
CCOc1cc(/C=N/N=C2/NC(=O)C(CC(=O)O)S2)ccc1OCc1ccccc1Cl (stereo not drawn) was read as Mtb FBA inh 0, Rv3671c inh -11, FadD28 FP inh -2, GDH-TPI counter 40*, UGM FP inh -1 and Mtb betalactam 2.
Screening CSc1ncnc2c1ncn2CCCN(C)Cc1ccco1 returned Mtb FBA inh -1, FadD28 FP inh -4 and GDH-TPI counter -7.
For COCCCNC(=O)COc1cc2c(c3oc(=O)c(C)c(C)c13)CCC(C)(C)O2 the results were Mtb FBA inh active, Rv3671c inh 6, FadD28 FP inh -2, GDH-TPI counter 7, UGM FP inh 6 and Mtb betalactam -1.
Screening COc1cc(/C=N/NC(=O)CNC(=O)c2ccncc2)ccc1O returned Mtb FBA inh -1, Rv3671c inh 4, FadD28 FP inh -1, GDH-TPI counter 13, UGM FP inh 0 and Mtb betalactam -1.
Cc1ccc(S(=O)(=O)c2nc(-c3ccc(F)cc3)oc2N2CCOCC2)cc1 was read as Mtb FBA inh -3, Rv3671c inh -1, FadD28 FP inh -4, GDH-TPI counter 4, UGM FP inh 1 and Mtb betalactam -7.
CCn1cc(/C=C(\NC(=O)c2ccccc2F)C(=O)NCCN2CCOCC2)c2ccccc21 was read as Mtb FBA inh -6, Rv3671c inh -6, FadD28 FP inh -3, GDH-TPI counter 33*, UGM FP inh 1 and Mtb betalactam -4.
For O=C(OCC(=O)c1c[nH]c2ccccc12)c1cccc([N+](=O)[O-])c1 the results were Mtb FBA inh -2, Rv3671c inh -8, FadD28 FP inh 0, GDH-TPI counter -4, UGM FP inh 0 and Mtb betalactam 87.
For COc1cc(NCCCn2cnc3c(OC)ncnc32)cc(OC)c1OC the results were Mtb FBA inh -2, FadD28 FP inh -1 and GDH-TPI counter -3.
CC(C)n1cc(/C=N/Nc2ccc(C(=O)O)cc2)c2ccccc21 was read as Mtb FBA inh 6, Rv3671c inh 0, FadD28 FP inh 22*, GDH-TPI counter 17, UGM FP inh -2 and Mtb betalactam 9.
CCN(CC)c1ccc(/C=N/n2c(-c3ccccc3Br)n[nH]c2=S)cc1 was read as Mtb FBA inh 3, Rv3671c inh 5, FadD28 FP inh -2, GDH-TPI counter 38*, UGM FP inh 2 and Mtb betalactam -13.
`CCc1c(C)c2ccc(O)c(CN3CCCC3)c2oc1=O` gave GDH-TPI counter 34*, UGM FP inh -2 and Mtb betalactam 6.
For C[C@@H](NC(=O)C1(c2ccccc2)CCN(C(=O)OC(C)(C)C)CC1)C(=O)N[C@@H](C(=O)O)c1ccccc1 the results were Mtb FBA inh 2, Rv3671c inh -3, FadD28 FP inh -2, GDH-TPI counter -3, UGM FP inh 4 and Mtb betalactam 1.
`Cc1ccccc1OCC(=O)N/N=C/c1cn(Cc2ccccc2)c2ccccc12` gave Mtb FBA inh -1, Rv3671c inh 2, FadD28 FP inh -1, GDH-TPI counter 9, UGM FP inh 2 and Mtb betalactam 62.
For Cn1c(=O)c2[nH]c(-c3ccc(S(=O)(=O)O)cc3)nc2n(C)c1=O the results were Rv3671c inh -4, FadD28 FP inh -1, GDH-TPI counter 42*, UGM FP inh -2 and Mtb betalactam 100.

Bioassay records as filed in PubChem BioAssay.
